Measurements from PubChem BioAssay (NCI).
Compounds without any hit were thinned out: in the full panel of roughly 79,000, 15% have a hit. Calls of active or inactive are those of the source. Rule as the data show it: active = growth inhibition above about 70%; inactive = the rest. Where a SMILES comes first, the peptide text is derived from it. [ ]: non-standard residue; d: D form. The star is where a group is joined. ξ: configuration not given here. Boc = CC(C)(C)OC(=O)*; ξV = CC(C)C(N)C(=O)O; OBn = c1ccc(CO*)cc1

Tests used:
[1] = NCI Yeast Anticancer Drug Screen. Data for the rad50 strain (AID 155);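 also: 0% = growth of vehicle-only cultures of the same strain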; conditions: S. cerevisiae rad50 strain growth inhibition; at 50.0 µM; stronger effect = higher value
How it was run: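 Cells are treated with compound, grown, and their growth is then scored against vehicle-only cultures of the same repair-deficient yeast strain.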

[2] = NCI Yeast Anticancer Drug Screen. Data for the mec2-1 strain (AID 157); conditions: S. cerevisiae mec2-1 strain, at 50.0 µM, stronger effect = higher value
How it was run: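 Growth inhibition is read against vehicle-treated controls after compound exposure of the mec2-1 yeast strain, which is defective in DNA damage repair or cell cycle control.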

[3] = NCI Yeast Anticancer Drug Screen. Data for the sgs1 mgt1 strain (AID 161);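 also: 0% = growth of cultures given vehicle only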; conditions: S. cerevisiae sgs1 mgt1 strain, at 50.0 µM, stronger effect = higher value
How it was run: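 Yeast cells carrying a defined DNA-repair defect were exposed to test compounds. Growth inhibition was measured relative to vehicle-treated controls.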

[4] = NCI Yeast Anticancer Drug Screen. Data for the cln2 rad14 strain (AID 165);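 also: 0% = growth equal to vehicle treated cultures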; conditions: S. cerevisiae cln2 rad14 strain, at 50.0 µM, stronger effect = higher value
How it was run: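 Growth inhibition, relative to vehicle-treated controls, is the read-out. The test organism is a yeast strain with defined genetic alterations, cln2 rad14.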

[5] = NCI Yeast Anticancer Drug Screen. Data for the bub3 strain (AID 167); conditions: S. cerevisiae bub3 mutant strain, at 50.0 µM, stronger effect = higher value
How it was run: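 Part of a panel of yeast mutants defective in DNA damage repair or cell cycle regulation. Each strain is grown with compound, and inhibition is calculated relative to solvent-treated cultures.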

[6] = NCI Yeast Anticancer Drug Screen. Data for the mlh1 rad18 strain (AID 175); conditions: S. cerevisiae mlh1 rad18 strain growth inhibition; at 50.0 µM; stronger effect = higher value
How it was run: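 Cells of a genetically altered yeast strain, deficient in DNA damage repair, were treated with compound. Their growth was then compared with that of vehicle-treated cultures to give inhibition.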

Measured: growth inhibition

CC1C(C(=O)NCC(c2ccccc2)c2ccccc2)CC2CCCCN21 (stereo unspecified)
inactive: [1] -15.5% | [2] -4.75% | [3] 13.2% | [4] -9.2% | [5] 11.2% | [6] 25.9%

Ic1ccc2c[n+]3ccccc3cc2c1
inactive: [1] -11.7% | [2] 25.9% | [3] 8.85% | [4] -29.8% | [5] 1.75% | [6] -3.95%

COC1=C(OC)C(=O)C(COC2CCCCO2)=CC1=O (stereo unspecified)
inactive: [1] -4.9% | [2] -1.45% | [3] 8.75% | [5] 10.6% | [6] -6.65%
active: [4] 87.5%

CCCCON1C[C@@H](O)C(O)[C@@H](O)C1 (stereo partly specified)
inactive: [1] -25.9% | [2] 8.9% | [3] -37.9% | [4] -13.2% | [5] 13.6% | [6] -4.35%

O=C(O)c1ccc(C2=Cc3cc(Cl)ccc3OC2)cc1
inactive: [1] 19.6% | [2] -5.1% | [3] -19.4% | [4] 26.2% | [5] -15.1% | [6] -11.1%

CCC/C(CC)=N\Nc1ccc([N+](=O)[O-])cc1[N+](=O)[O-]
inactive: [1] -6.9% | [2] 9.4% | [3] -2.35% | [4] 30.9% | [5] 12.9% | [6] -4.1%

CC(=O)CCc1ccc(OC(=O)C(Cl)Cl)cc1
inactive: [1] 27% | [2] 12.1% | [3] 18.7% | [4] 13.8% | [5] 13.9% | [6] 29.6%

O=C(N/C(=C\c1ccccc1[N+](=O)[O-])c1nc2ccccc2[nH]1)c1ccccc1
inactive: [1] -3.4% | [2] -1.45% | [3] 1.2% | [4] -1.15% | [5] 6.85% | [6] -1.7%

Cc1ccccc1S(=O)(=O)N1C(=O)c2ccccc2S1(=O)=O
inactive: [1] 12.8% | [2] -13.8% | [3] 5.35% | [4] 10.2% | [5] 5.15% | [6] -13.8%

O=C1c2cc([N+](=O)[O-])ccc2-c2c(F)cccc21
inactive: [1] 5.5% | [2] 8.25% | [3] -1% | [4] -32% | [5] 10.2% | [6] 4.1%

Cc1cc(C)c(C2CNCc3cc4c(cc32)CNCC4c2c(C)cc(C)cc2C)c(C)c1 (stereo unspecified)
inactive: [1] -16.3% | [2] -32.8% | [3] -46% | [4] -44.9% | [5] -62.8% | [6] -131%

COc1ccc(-c2c(-c3ccccc3)oc(/N=C/c3ccccc3)c2-c2ccccc2)cc1
inactive: [1] 8.35% | [2] -0.75% | [3] 4.9% | [4] -2.8% | [5] 2.25% | [6] 13.8%

COC(C(N)=O)c1ccccc1 (stereo unspecified)
inactive: [1] -9.8% | [2] -11.3% | [3] -16.4% | [4] -8% | [5] 8.7% | [6] -3.45%

COc1ccc([N+](=O)[O-])cc1NS(=O)(=O)c1ccc(NC(C)=O)cc1
inactive: [1] 1.6% | [2] 18.7% | [3] -5.55% | [4] -1.25% | [5] 23.8% | [6] -19%

CC(=O)Nc1ccc(S(=O)(=O)Oc2noc3ccc(Br)cc23)cc1
inactive: [1] -8.35% | [2] -8.05% | [3] -23% | [4] -4.5% | [5] -3.95% | [6] 2.4%

CCCCCCCCCc1cc(=O)c2ccc(OCc3ccccc3)cc2o1
inactive: [1] -42.5% | [2] -28.6% | [3] -21.1% | [4] -11.2% | [5] -28.6% | [6] -42%

N#Cc1c(/C=C/c2ccccc2)c2c([nH]c1=S)CCCCC2
inactive: [1] 0.35% | [2] -17.5% | [3] 16.1% | [4] 26.8% | [5] 16.9% | [6] 19.1%

O=P(O)(c1ccccc1Br)c1ccccc1Br
inactive: [1] 43.5% | [2] 10.6% | [3] 28% | [4] 26.2% | [5] 4.65% | [6] 20.2%

Nc1nc2c(ncn2C2C=CC(CO)C2)c(=O)[nH]1 (stereo unspecified)
inactive: [1] 7.6% | [2] 12.5% | [3] 3.9% | [4] 10.4% | [5] -2.1% | [6] 4.25%

C=CC(=O)OCCC#N
inactive: [1] 9% | [2] 18.8% | [3] 1.3% | [4] 2.8% | [5] 15.1% | [6] 5.45%

COc1ccc(N2C(=O)C3C=CC(n4[nH]c(=O)n(Cc5ccccc5)c4=O)CC3C2=O)cc1 (stereo unspecified)
inactive: [1] 6.6% | [2] 1.8% | [3] -0.9% | [4] -20.9% | [5] 8.4% | [6] -25.6%

O=NN(CCCl)C(=O)N(C1CCCCC1)C1CCCCC1
inactive: [1] 8.5% | [2] -3.95% | [3] 12.1% | [4] 3.35% | [5] 5% | [6] 27.7%

Clc1ccc(N=C(Oc2ccc(Cl)cc2)c2ccccc2)cc1
inactive: [1] 4.95% | [2] 7.35% | [3] -4.85% | [4] -12.4% | [5] 0.25% | [6] 3.6%

C[N+](C)(CCO)CCO
inactive: [1] 3.15% | [2] -8% | [3] -8.5% | [4] 14.8% | [5] 0.85% | [6] 13.1%

CC(C)n1ncc2c(N)ncnc21
inactive: [1] 4.2% | [2] -2.2% | [3] -6.8% | [4] -26.8% | [5] 21.4% | [6] -3.8%

CN(C)c1ccc([O-])cc1.CN(C)c1ccc([O-])cc1.CN(C)c1ccc([O-])cc1.CN(C)c1ccc([O-])cc1.[Ti+4]
inactive: [1] 26.9% | [2] -19.4% | [3] 4.65% | [4] 19.3% | [5] 4.95% | [6] -2.6%

NC(=S)N/N=C1/CC(=O)N(c2ccccc2)C1c1ccccc1 (stereo unspecified)
inactive: [1] 32.6% | [2] 13.2% | [3] 37% | [4] -2.8% | [5] 32.4% | [6] 38.9%

COc1ccc2ncc(C)c(CO)c2c1
inactive: [1] 3.25% | [2] -6.05% | [3] -1.65% | [4] -50.9% | [5] 0.75% | [6] -2.65%

CCOC(=O)NC(C(=O)OCC)(N1CCN(c2cc3c(cc2F)c(=O)c(C(=O)O)cn3CC)CC1)C(F)(F)F (stereo unspecified)
inactive: [1] -10.5% | [2] -25.2% | [3] -11.1% | [4] -24.4% | [5] -7.55% | [6] -5.05%

NC(CO)C(=O)NCC(=O)O (stereo unspecified)
inactive: [1] -29.5% | [2] 5.75% | [3] -30.2% | [4] -79.5% | [5] -18.2% | [6] -23.9%

COc1ccc2nc3cc(Cl)ccc3c(NC(C)CCCN(C)C)c2n1 (stereo unspecified)
inactive: [1] 44.8% | [2] 42.8% | [3] 64.2% | [4] 31.2% | [5] 46.3% | [6] 65%

COC(=O)C(Cc1c[nH]c2ccccc12)NC(=O)C(Cc1c[nH]c2ccccc12)NC(=O)C(Cc1c[nH]c2ccccc12)NC(=O)OC(C)(C)C (stereo not drawn) (Boc-Trp-Trp-Trp-OMe; configuration not given here)
inactive: [1] -22.9% | [2] -16.6% | [3] -2.45% | [4] 10% | [5] -3.6% | [6] 1.5%

COc1ccccc1NC(=O)CC(=O)N1N=C(C)C(N=Nc2ccc(S(N)(=O)=O)cc2)C1=O (stereo unspecified)
inactive: [1] 13.3% | [2] -1.65% | [3] -8.2% | [4] 12.8% | [5] 11% | [6] 11.3%

CC1CN=C(Nc2ccc(S(N)(=O)=O)cc2)S1 (stereo unspecified)
inactive: [1] -21.2% | [2] -18.6% | [3] -58.1% | [4] -11.4% | [5] -2.25% | [6] -43%

CC(C)CC1CC(=O)C(=O)C(CC(C)C)C1 (stereo unspecified)
inactive: [1] 8.25% | [2] 0.5% | [3] 3.45% | [4] -17.5% | [5] 3.95% | [6] -1.05%

C=C1C(=O)O[C@H]2[C@H]1CC(=O)/C(C)=C\CC[C@@]1(C)O[C@@H]21
inactive: [1] 29.2% | [2] 59.4% | [3] 63.4% | [4] 35.5% | [5] 64.8% | [6] 43.1%

Cc1nc2c(ccc3cc4ccccc4cc32)cc1N(CCO)CCO
inactive: [1] 28.1% | [2] -0.75% | [3] -0.15% | [4] 20.9% | [5] 16.6% | [6] 18.1%

COc1ccc(-c2cc(=O)c3ccc(C)nc3[nH]2)cc1
inactive: [1] -18.9% | [2] -30.8% | [3] -40.4% | [4] -20.7% | [5] -16.1% | [6] -18.8%

CC(C)CCCC(C)C1CCC2C3CCC4CC(O)C5(CC4(C)C3CCC12C)SCCS5 (stereo unspecified)
inactive: [1] 41% | [2] 10.9% | [3] 15.1% | [4] 18.4% | [5] -6.35% | [6] 18.4%

CC(C)C(NC(=O)OC(C)(C)C)C(=O)NCC(=O)OCc1ccccc1 (stereo unspecified) (Boc-[ξV]-Gly-OBn)
inactive: [1] -37.9% | [2] -36% | [3] 12.2% | [4] -3.3% | [5] -8.6% | [6] -21.6%

COc1ccc(/C(=N\O)C(c2ccc(OC)cc2)C(Cl)(Cl)Cl)cc1 (stereo unspecified)
inactive: [1] 52.8% | [2] 38.9% | [3] 38.9% | [4] 14.7% | [5] 16.6% | [6] 44.9%
